# TGFb SMAD3 inh – TGF-b pathway inhibition; HepG2 CAGA-GFP TGF-b/SMAD3 reporter, GFP fluorescence, 18 h; TGF-beta stimulated, 500 pg/mL final; Potency, µM (doses to about 46.1 µM), for the others: at the top dose activity, negative = inhibition, actives largely listed as inhibitors; 410,000 compounds, 1.2% hits; further: on the % scale 0 is the no-effect control and ±100 the full control effect; nearly all actives have a fitted effect of over 65% in size
#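 TGF-beta reporter screen: HEPG2 CAGA-GFP, 1% FBS, 500 pg/mL TGF-beta final, 18 h; per-cell GFP summed per well; curves fitted and categorized by class.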
# HepG2 tox-1 – counter-screen for TGF-b inhibitors: cytotoxicity in HepG2 cells; Potency, µM (titrated, usually from 46.1 µM), inactives show at the top dose activity change, negative = cytotoxicity, most hits filed as cytotoxic; HepG2 CAGA-GFP viability, ATP luminescence, 18 h; 410,000 compounds, 0.76% hits; AID 588856
#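 HepG2 CAGA-GFP cells (1000/well, DMEM with 1% FBS) received compound, then TGF-beta at 500 pg/mL final, and were incubated 18 hours at 37 degrees C. Viability was read by CellTiter-Glo luminescence. Media-only wells were set as complete cell-killing and DMSO as no toxicity.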
# ATXN2 expr inh – inhibitors of ATXN2 expression | HEK-293 ATXN2-luciferase reporter, luminescence, 24 h | Potency, µM (doses to about 57 µM), for inactives: at the highest dose activity change, negative = inhibition, hits mostly inhibitors | 360,000 compounds, 0.72% hits | AID 1745845; further: on the % scale 0 is the no-effect control and ±100 the full control effect; nearly all actives have a fitted effect of over 55% in size
#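 ATXN2-luciferase reporter cells (luciferase flanked by upstream and downstream ATXN2 gene portions) were treated 24 h at 37 °C with compounds at up to 57 uM. SteadyGlo luminescence gave expression; GF-AFC fluorescence gave viability.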
# ATXN viability – viability counter-screen for ATXN expression inhibitors; AID 651635; Potency, µM (series often up to 56.7 µM), actives largely listed as cytotoxic; 400,000 compounds, 0.49% hits; S2 cells (HEK-293 line with an ATXN2-luciferase reporter) viability, CellTiter-Fluor protease fluorescence, 24 h; further: nearly all actives have a fitted effect of over 40% in size
# ALOX12 inh – ALOX12 (human) lipoxygenase inhibition; P18054; purified 12hLO, xylenol orange hydroperoxide absorbance; Potency, µM (doses to about 108 µM), for the others: at the highest dose activity change, negative = inhibition, hits mostly inhibitors; 580,000 compounds, 1.1% hits; AID 1671190; further: on the % scale 0 is the no-effect control and ±100 the full control effect
# Target sequence (P18054 whole entry, looked up): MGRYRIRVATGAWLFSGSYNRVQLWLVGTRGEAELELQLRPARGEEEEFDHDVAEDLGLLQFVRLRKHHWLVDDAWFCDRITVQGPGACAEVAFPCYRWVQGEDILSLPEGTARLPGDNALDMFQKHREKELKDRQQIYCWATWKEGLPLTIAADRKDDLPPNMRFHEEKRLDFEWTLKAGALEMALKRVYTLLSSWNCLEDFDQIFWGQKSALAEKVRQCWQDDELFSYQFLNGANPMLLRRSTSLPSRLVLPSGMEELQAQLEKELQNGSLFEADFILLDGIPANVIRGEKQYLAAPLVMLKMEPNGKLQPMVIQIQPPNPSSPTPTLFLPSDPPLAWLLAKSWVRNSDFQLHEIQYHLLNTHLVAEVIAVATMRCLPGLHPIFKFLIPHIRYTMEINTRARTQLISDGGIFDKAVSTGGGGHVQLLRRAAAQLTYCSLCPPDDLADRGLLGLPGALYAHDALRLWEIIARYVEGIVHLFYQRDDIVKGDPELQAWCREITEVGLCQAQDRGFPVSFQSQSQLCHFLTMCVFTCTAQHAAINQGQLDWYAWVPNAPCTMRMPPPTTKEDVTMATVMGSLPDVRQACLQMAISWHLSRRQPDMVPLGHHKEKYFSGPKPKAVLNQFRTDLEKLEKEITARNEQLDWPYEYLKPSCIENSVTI
#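 Hydroperoxide product was detected by ferrous iron/xylenol orange as the 573 to 405 nm absorbance ratio. Arachidonic acid at 40 uM (final) was turned over for 30 min at room temperature by 150 nM human 12hLO, pH 7.0 Hepes buffer, after 15 min compound preincubation.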
# TGFb CAGA inh – confirmation of TGF-b signaling inhibitors in HepG2 reporter cells; AID 720534; 1,600 compounds, 63% hits; shares compounds with TGFb SMAD3 inh; HepG2 CAGA-GFP TGF-b reporter, GFP fluorescence, 18 h; cells stimulated with TGF-beta, 500 pg/mL; Potency, µM (highest dose often 46.1 µM), for the others: top-dose activity, negative = inhibition, actives largely listed as inhibitors; further: on the % scale 0 is the no-effect control and ±100 the full control effect; nearly all actives have a fitted effect of over 65% in size
# HepG2 tox-2 – counter-screen for TGF-b inhibitors: cytotoxicity in HepG2 cells; shares compounds with TGFb SMAD3 inh; HepG2 CAGA-GFP viability, ATP luminescence, 18 h; cells stimulated with TGF-beta, 500 pg/mL; Potency, µM (top dose mostly 46.1 µM), inactives show at the top dose activity, negative = cytotoxicity, hits mostly inhibitors; 1,600 compounds, 27% hits; further: on the % scale 0 is the no-effect control and ±100 the full control effect; nearly all actives have a fitted effect of over 70% in size
# CCL64 TGFb inh – TGF-b inhibition, CCL64 orthogonal assay | shares compounds with TGFb SMAD3 inh | 1,600 compounds, 41% hits | CCL64 CAGA-GFP reporter, TGF-b stimulated, GFP fluorescence, 18 h | Potency, µM (highest dose often 46.1 µM), without a hit: top-dose activity, negative = inhibition, hits mostly inhibitors; further: nearly all actives have a fitted effect of over 65% in size
# TGFb COP inh – validation of TGF-b inhibitors in HepG2 COP promoter reporter; shares compounds with TGFb SMAD3 inh; HepG2 COP-GFP TGF-b reporter, GFP fluorescence, 18 h; cells stimulated by added recombinant TGF-beta; Potency, µM (titrated, usually from 46.1 µM), inactives show top-dose activity, negative = inhibition, most hits filed as inhibitors; 1,600 compounds, 3% hits; further: nearly all actives have a fitted effect of over 70% in size
# An asterisk follows results filed as active; i = inactive; ? = inconclusive; . = no result shown; ! = not active in a repeat; [ ] = remark or other dose. Shown are actives, neighbours in structure and some others; about 2.7% of the full set was active somewhere. The call rests on the fitted dose curve; in most records, active means well fitted curve in the direction sought with a large enough effect; inconclusive means small, poorly fitted or top-dose-only effect, or another doubt; inactive means no such curve, though single readings can be large; an effect the other way counts as inactive or inconclusive. Potency means the concentration at half of the fitted maximal effect.
SMILES,TGFb SMAD3 inh,HepG2 tox-1,ATXN2 expr inh,ATXN viability,ALOX12 inh,TGFb CAGA inh,HepG2 tox-2,CCL64 TGFb inh,TGFb COP inh
CCOC(=O)CSc1nnc2c3c(c(C#N)c(Nc4ccc(C)cc4)n12)CC(C)(C)OC3,.,.,.,.,16.2%,.,.,.,.
COc1ccc(-c2nc(NCCCN3CCCCC3C)c3ccccc3n2)cc1 (centres undefined),.,.,.,.,1.3%,.,.,.,.
CCOc1ccc(N(CC(=O)Nc2ccccc2OCC)S(=O)(=O)c2c(C)noc2C)cc1,5.01µM*,-11.7%,.,i,1.3%,6.51µM*,8.3%,4.11µM*,-18.5%
CCOc1cc(/C=C\[N+](=O)[O-])ccc1OCC(=O)Nc1ccccc1C,7.94µM*,8.91µM*,.,?,.,2.91µM*,8.2µM*,2.91µM*,?
COc1ccc(C2=NNC(=Nc3cc(S(=O)(=O)N(C)C)ccc3C)SC2)c(OC)c1,?,-29.9%,.,?,32.3%,?,?,?,27.8%
Fc1ccc(/C=N\Nc2cccc(F)c2)cc1,1.7%,-6.3%,-5.9%,i,14.0%,.,.,.,.
Cc1cccc(NS(=O)(=O)c2cccc(C(=O)N3CCN(c4ccccn4)CC3)c2)c1,?,0.0%,-14.6%,i,-1.9%,.,.,.,.
CCN(CC)C(=O)[C@H]1CC(CC(=O)NCc2ccc(OC)c(OC)c2)C(=O)N2CCc3c([nH]c4ccccc34)[C@]12C (some centres undefined),-18.0%,-25.4%,8.1%,i,-5.7%,.,.,.,.
CCC[C@H]1NC(=O)[C@H](C)N(C)C(=O)C(C)(C)C(=O)C(C)NC(=O)[C@H](Cc2ccc(OC)cc2)N(C)C(=O)[C@H](C(C)C)N(C)C(=O)CNC(=O)[C@H](CC(C)C)N(C)C(=O)CNC(=O)[C@H]([C@@H](C)CC)OC(=O)[C@H]1C (some centres undefined),1.12µM*,-7.3%,?,?,?,0.366µM*,?,0.291µM*,95.9%
Cc1ccccc1-c1nc(CSc2nc(C)c(C)c(=O)[nH]2)c(C)o1,.,.,.,.,10.7%,.,.,.,.
COc1ccccc1Cc1c(-c2ccco2)nc2ccc(C)cn12,10µM*,-17.3%,-18.6%,?,?,16.4µM*,?,?,49.3%
Cc1ccc(Cc2c(-c3ccc(Cl)cc3)nc3cc(C)c(Br)c(C)n23)cc1,11.2µM*,-21.0%,5.0%,i,8.91µM*,20.6µM*,-23.5%,-17.6%,-7.0%
C=CC[C@H](CC(=O)N(CCO)Cc1ccccc1)C(=O)N[C@H](COC(=O)[C@@H](CC=C)Cc1ccc(F)cc1)Cc1c[nH]c2ccccc12,12.6µM*,-23.3%,?,?,-29.3%,16.4µM*,-22.6%,?,13.2%
O=C(c1cc(-c2ccc(Br)cc2)nc2ccccc12)N1CCN(c2ccccc2O)CC1,11.2µM*,-2.1%,11.9%,i,-29.1%,6.51µM*,?,?,1.6%
COc1ccc(C(=O)NN(C)c2nc(C(F)(F)F)nc3ccccc23)cc1,?,-22.8%,26.7%,?,-19.5%,?,-16.5%,?,-15.0%
CC(=O)Nc1ccc(NC(=O)Cn2ccc3cc(Cl)ccc32)cc1,.,.,.,.,-22.1%,.,.,.,.
CC1(C(=O)NCc2ccc3c(c2)OCO3)CCN1Cc1csc2ccccc12 (centres undefined),11.2µM*,-33.8%,?,i,2.6%,16.4µM*,23.1µM*,3.66µM*,43.6%
O=C(Nc1cc(F)ccc1F)N1CCN(c2ccnc3cc(Cl)ccc23)CC1,2.8%,-9.4%,?,?,0.0%,.,.,.,.
Cc1ccc(S(=O)(=O)/N=C2\C=C(Nc3ccc(O)cc3)C(=O)c3ccccc32)cc1,1.26µM*,3.16µM*,6.31µM*,3.98µM*,.,1.3µM*,2.31µM*,5.17µM*,?
Cc1ccc(C)c(NC(CNS(=O)(=O)c2ccccc2)c2ccccc2)c1 (centres undefined),.,.,.,.,27.8%,.,.,.,.
N#C/C(=C\c1ccc(OC(=O)c2ccc(Cl)cc2)cc1)C(=O)Nc1ccccc1C(F)(F)F,.,.,.,.,12.3%,.,.,.,.
Cc1ccc(Cl)cc1N1CCN(C(=S)NCc2ccco2)CC1,15.8µM*,-18.8%,-20.1%,i,?,16.4µM*,?,?,37.6%
C=CCC[C@@H](Cc1ccc(F)cc1)C(=O)OC[C@@H](NC(=O)[C@@H](CC=C)CC(=O)N(CCO)Cc1ccccc1)c1ccccc1,11.2µM*,-19.7%,?,?,-15.9%,14.6µM*,-25.5%,?,-7.2%
O=C(NCC1CCCO1)c1ccc(Cn2c(SCc3ccc(F)cc3)nc3cccnc32)cc1 (centres undefined),.,.,.,.,5.8%,.,.,.,.

# Screening results: PubChem, National Center for Advancing Translational Sciences (NCATS)
